Laboratory results taken from PubChem BioAssay (NCATS).
Results filed as inconclusive are left out. Where a call stands in place of a potency, no number is given. Calls of active or inactive are those of the source. Calls follow the shape of the full dose curve. Residues, ends and D or L forms follow the SMILES beside them.

Experiment: Cytotoxicity counterscreen for inhibitors of SARS-CoV-2 cell entry (AID 1645845); also: nearly all actives have a fitted effect of over 50% in size
Settings: cell viability (SARS-CoV-2 entry assay cells); series mostly up to 57.1 µM
Method in brief: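 Counterscreen run in the same HEK293-ACE2 line as the pseudotyped-particle entry assay, without particles. Viability after 48 h at 37 C was read as ATP luminescence, scaled between cell-containing and cell-free wells.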

| SMILES | Potency | outcome |
| --- | --- | --- |
| CN(C)CCOC(=O)COc1ccc(Cl)cc1 | inactive | – |
| NC(=O)c1ncn([C@@H]2O[C@H](CO)[C@@H](O)[C@H]2O)c1O | inactive | – |
| O=C(O)C[C@H](O)C[C@H](O)/C=C/c1c(C2CC2)nc2ccccc2c1-c1ccc(F)cc1 | inactive | – |
| O=C(CS(=O)Cc1ccco1)NC/C=C\COc1cc(CN2CCCCC2)ccn1 (stereo unspecified) | inactive | – |
| CCCC(=O)O[C@]1(C(=O)COC(=O)CC)CC[C@H]2[C@@H]3CCC4=CC(=O)CC[C@]4(C)[C@H]3[C@@H](O)C[C@@]21C | inactive | – |
| CC1CCc2c(N3CCC(O)CC3)c(F)cc3c(=O)c(C(=O)O)cn1c23 (stereo unspecified) | inactive | – |
| C[C@@H]1O[C@@H](OC[C@H]2O[C@@H](Oc3c(-c4ccc(O)c(O)c4)oc4cc(O)cc(O)c4c3=O)[C@H](O)[C@@H](O)[C@@H]2O)[C@H](O)[C@H](O)[C@H]1O | inactive | – |
| CC(C)(C)NC[C@H](O)COc1nsnc1N1CCOCC1 | inactive | – |
| Nc1nc(N)nc(-c2cc(Cl)ccc2Cl)n1 | inactive | – |
| O=C(O)c1cc(N=Nc2ccc(O)c(C(=O)O)c2)ccc1O | inactive | – |
| CC(=O)SCC(CC(=O)c1ccc(C)cc1)C(=O)O (stereo unspecified) | inactive | – |
| O=C(N[C@H](CO)[C@H](O)c1ccc([N+](=O)[O-])cc1)C(Cl)Cl | inactive | – |
| CC(=O)Nc1ccc(OC(=O)c2ccccc2OC(C)=O)cc1 | inactive | – |
| CC1(C)O[C@@H]2C[C@H]3[C@@H]4CCC5=CC(=O)C=C[C@]5(C)[C@@H]4[C@@H](O)C[C@]3(C)[C@]2(C(=O)CO)O1 | inactive | – |
| CC(C)=CCC1C(=O)N(c2ccccc2)N(c2ccccc2)C1=O | inactive | – |
| CCC(Cc1c(I)cc(I)c(N)c1I)C(=O)O (stereo unspecified) | inactive | – |
| COC(=O)[C@H](Cc1ccccc1)NC(=O)[C@@H](N)CC(=O)O (H-Asp-Phe-OMe) | inactive | – |
| C/C(=C(\CCO)SS/C(CCO)=C(\C)N(C=O)Cc1cnc(C)nc1N)N(C=O)Cc1cnc(C)nc1N | inactive | – |
| CN(CC1(C)CCCO1)S(=O)(=O)c1ccc(Cl)c(S(N)(=O)=O)c1 (stereo unspecified) | inactive | – |

| SMILES | Potency | outcome |
| --- | --- | --- |
| CC(C)(C)NCC(O)c1cc(O)cc(O)c1 (stereo unspecified) | inactive | – |
| CCC(=O)c1c(O)cc(O)cc1O | inactive | – |
| C[C@](N)(Cc1ccc(O)cc1)C(=O)O | – | inactive [at 5.25 µM] |
| COc1cc(C(=O)NC2CCCNC2)cc(OC)c1OC (stereo unspecified) | inactive | – |
| Nc1ccc(C(=O)Oc2ccccc2)c(O)c1 | inactive | – |
| CN1C(CSCC(F)(F)F)Nc2cc(Cl)c(S(N)(=O)=O)cc2S1(=O)=O (stereo unspecified) | inactive | – |
| CC(C)C[C@H](CN)CC(=O)O | inactive | – |
| COc1cc(C)nc(-n2nc(C)cc2OC)n1 | inactive | – |
| C[C@]12C=CC(=O)C=C1[C@@H](F)C[C@@H]1[C@@H]2[C@@H](O)C[C@@]2(C)[C@H]1CC[C@]2(O)C(=O)CO | inactive | – |
| Cc1cc(C)c(NC(=O)CN(CC(=O)O)CC(=O)O)c(C)c1Br | inactive | – |
| CN=C(NC#N)NCCSCc1nc[nH]c1C | inactive | – |
| Cc1cc2nc3c(=O)[nH]c(=O)nc-3n(C[C@H](O)[C@H](O)[C@H](O)CO)c2cc1C | inactive | – |
| CC(CC(C#N)(c1ccccc1)C(C)C)N(C)C (stereo unspecified) | inactive | – |
| NS(=O)(=O)c1cc2c(cc1Cl)NC(CC1CCCC1)NS2(=O)=O (stereo unspecified) | inactive | – |
| CCc1cccc(CC)c1NC(=O)CN(CC(=O)O)CC(=O)O | inactive | – |
| CC(=O)OC(C)C[N+](C)(C)C (stereo unspecified) | inactive | – |
| CCCCC(CC)CN1CN(CC(CC)CCCC)CC(C)(N)C1 (stereo unspecified) | inactive | – |
| CC(C(=O)O)c1cccc(Oc2ccccc2)c1 (stereo unspecified) | inactive | – |
| CC(=O)OCC(=O)[C@@]1(OC(C)=O)[C@@H](C)C[C@H]2[C@@H]3C[C@H](F)C4=CC(=O)C=C[C@]4(C)[C@@]3(F)[C@@H](O)C[C@@]21C | inactive | – |

Experiment: Primary qHTS to identify inhibitors of SARS-CoV-2 cell entry (AID 1645846); also: nearly all actives have a fitted effect of over 45% in size
Settings: SARS-CoV-2 pseudovirus cell entry assay, luminescence; activity change, negative = inhibition: at 57.1 µM (top of the series) unless noted; series mostly up to 57.1 µM
Method in brief: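 HEK293 cells stably expressing human ACE2, pre-treated 1 h with compound, then infected with MLV particles pseudotyped with Wuhan-Hu-1 spike (C-terminal 19-aa truncation). Luciferase luminescence after 48 h at 37 °C, normalised to spike PP and bald PP.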

| SMILES | Potency | activity change, negative = inhibition | outcome |
| --- | --- | --- | --- |
| CN(C)CCOC(=O)COc1ccc(Cl)cc1 | inactive | – | – |
| NC(=O)c1ncn([C@@H]2O[C@H](CO)[C@@H](O)[C@H]2O)c1O | inactive | – | – |
| O=C(O)C[C@H](O)C[C@H](O)/C=C/c1c(C2CC2)nc2ccccc2c1-c1ccc(F)cc1 | – | -3.35% | – |
| O=C(CS(=O)Cc1ccco1)NC/C=C\COc1cc(CN2CCCCC2)ccn1 (stereo unspecified) | inactive | – | – |
| CCCC(=O)O[C@]1(C(=O)COC(=O)CC)CC[C@H]2[C@@H]3CCC4=CC(=O)CC[C@]4(C)[C@H]3[C@@H](O)C[C@@]21C | – | -22.2% [at 27.1 µM] | – |
| CC1CCc2c(N3CCC(O)CC3)c(F)cc3c(=O)c(C(=O)O)cn1c23 (stereo unspecified) | inactive | – | – |
| C[C@@H]1O[C@@H](OC[C@H]2O[C@@H](Oc3c(-c4ccc(O)c(O)c4)oc4cc(O)cc(O)c4c3=O)[C@H](O)[C@@H](O)[C@@H]2O)[C@H](O)[C@H](O)[C@H]1O | inactive | – | – |
| CC(C)(C)NC[C@H](O)COc1nsnc1N1CCOCC1 | – | -5.6% | – |
| Nc1nc(N)nc(-c2cc(Cl)ccc2Cl)n1 | inactive | – | – |
| O=C(O)c1cc(N=Nc2ccc(O)c(C(=O)O)c2)ccc1O | – | -12.7% | – |
| CC(=O)SCC(CC(=O)c1ccc(C)cc1)C(=O)O (stereo unspecified) | inactive | – | – |
| O=C(N[C@H](CO)[C@H](O)c1ccc([N+](=O)[O-])cc1)C(Cl)Cl | – | 2.2% | – |
| CC(=O)Nc1ccc(OC(=O)c2ccccc2OC(C)=O)cc1 | – | -2.29% | – |
| CC1(C)O[C@@H]2C[C@H]3[C@@H]4CCC5=CC(=O)C=C[C@]5(C)[C@@H]4[C@@H](O)C[C@]3(C)[C@]2(C(=O)CO)O1 | inactive | – | – |
| CC(C)=CCC1C(=O)N(c2ccccc2)N(c2ccccc2)C1=O | – | -3.84% | – |
| CCC(Cc1c(I)cc(I)c(N)c1I)C(=O)O (stereo unspecified) | inactive | – | – |
| COC(=O)[C@H](Cc1ccccc1)NC(=O)[C@@H](N)CC(=O)O (H-Asp-Phe-OMe) | – | -5.59% | – |
| C/C(=C(\CCO)SS/C(CCO)=C(\C)N(C=O)Cc1cnc(C)nc1N)N(C=O)Cc1cnc(C)nc1N | – | -31.6% | – |
| CN(CC1(C)CCCO1)S(=O)(=O)c1ccc(Cl)c(S(N)(=O)=O)c1 (stereo unspecified) | – | -32.6% | – |

| SMILES | Potency | activity change, negative = inhibition | outcome |
| --- | --- | --- | --- |
| CC(C)(C)NCC(O)c1cc(O)cc(O)c1 (stereo unspecified) | inactive | – | – |
| CCC(=O)c1c(O)cc(O)cc1O | – | -5.3% | – |
| C[C@](N)(Cc1ccc(O)cc1)C(=O)O | – | – | inactive [at 5.25 µM] |
| COc1cc(C(=O)NC2CCCNC2)cc(OC)c1OC (stereo unspecified) | – | -15.8% | – |
| Nc1ccc(C(=O)Oc2ccccc2)c(O)c1 | inactive | – | – |
| CN1C(CSCC(F)(F)F)Nc2cc(Cl)c(S(N)(=O)=O)cc2S1(=O)=O (stereo unspecified) | – | -21.3% | – |
| CC(C)C[C@H](CN)CC(=O)O | inactive | – | – |
| COc1cc(C)nc(-n2nc(C)cc2OC)n1 | inactive | – | – |
| C[C@]12C=CC(=O)C=C1[C@@H](F)C[C@@H]1[C@@H]2[C@@H](O)C[C@@]2(C)[C@H]1CC[C@]2(O)C(=O)CO | inactive | – | – |
| Cc1cc(C)c(NC(=O)CN(CC(=O)O)CC(=O)O)c(C)c1Br | – | -26.2% | – |
| CN=C(NC#N)NCCSCc1nc[nH]c1C | – | 4.18% | – |
| Cc1cc2nc3c(=O)[nH]c(=O)nc-3n(C[C@H](O)[C@H](O)[C@H](O)CO)c2cc1C | inactive | – | – |
| CC(CC(C#N)(c1ccccc1)C(C)C)N(C)C (stereo unspecified) | inactive | – | – |
| NS(=O)(=O)c1cc2c(cc1Cl)NC(CC1CCCC1)NS2(=O)=O (stereo unspecified) | inactive | – | – |
| CCc1cccc(CC)c1NC(=O)CN(CC(=O)O)CC(=O)O | inactive | – | – |
| CC(=O)OC(C)C[N+](C)(C)C (stereo unspecified) | inactive | – | – |
| CCCCC(CC)CN1CN(CC(CC)CCCC)CC(C)(N)C1 (stereo unspecified) | inactive | – | – |
| CC(C(=O)O)c1cccc(Oc2ccccc2)c1 (stereo unspecified) | – | -1.5% | – |
| CC(=O)OCC(=O)[C@@]1(OC(C)=O)[C@@H](C)C[C@H]2[C@@H]3C[C@H](F)C4=CC(=O)C=C[C@]4(C)[C@@]3(F)[C@@H](O)C[C@@]21C | inactive | – | – |
